Source: PubChem BioAssay
VACV Venus inh = inhibitors of vaccinia virus (Venus reporter); Vaccinia virus Venus reporter expression, fluorescence; Potency, µM (titrated, usually from 36.5 µM), inactives show at the top dose activity change, negative = inhibition, actives largely listed as inhibitors; 330,000 compounds, 0.46% hits; calls by dose curve; tested in A549 cells; also: potency is read from the fitted curve at half-maximal effect; nearly all actives have a fitted effect of over 30% in size
Vaccinia mCherry = inhibitors of vaccinia virus infection (mCherry reporter signal); Potency, µM (top dose mostly 36.5 µM), without a hit: at the top dose activity change, negative = inhibition, most hits filed as inhibitors; Vaccinia virus mCherry reporter infection, fluorescence; 310,000 compounds, 0.63% hits; calls by dose curve; tested in A549 cells; also: potency is read from the fitted curve at half-maximal effect; nearly all actives have a fitted effect of over 35% in size
Giardia FBPA inh = Giardia lamblia aldolase inhibition | purified Giardia FBPA | Potency, µM (doses to about 59.6 µM), for inactives: at the top dose activity, negative = inhibition, usual class: inhibitors | 290,000 compounds, 0.71% hits | AID 2451; also: potency is read from the fitted curve at half-maximal effect; nearly all actives have a fitted effect of over 55% in size
Target sequence (A8B2U2 whole entry, looked up): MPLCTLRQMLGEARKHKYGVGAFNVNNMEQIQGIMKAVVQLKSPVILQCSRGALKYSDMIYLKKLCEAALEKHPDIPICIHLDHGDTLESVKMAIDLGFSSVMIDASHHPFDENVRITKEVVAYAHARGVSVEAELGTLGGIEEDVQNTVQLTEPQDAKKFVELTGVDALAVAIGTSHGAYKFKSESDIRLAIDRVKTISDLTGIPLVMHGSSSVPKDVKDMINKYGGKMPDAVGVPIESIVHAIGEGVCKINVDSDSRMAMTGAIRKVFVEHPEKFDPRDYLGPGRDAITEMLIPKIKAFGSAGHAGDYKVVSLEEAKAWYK
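Giardia FBPA (40 nM reagent) was preincubated 10 min at RT with compound (up to 57.5 uM final), then substrate plus GAPDH/TPI/NAD/arsenate coupling system with diaphorase/resazurin was added; resorufin fluorescence (525/598 nm) was read after 20 min.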
HCV inhibitor = inhibitors of hepatitis C virus infection. Huh7.5.1 HCVcc-Cre infection, luciferase reporter, 44 h. Potency, µM (top dose mostly 41.8 µM), inactives show at the highest dose activity change, negative = inhibition, actives largely listed as inhibitors. 340,000 compounds, 3.4% hits; also: potency is read from the fitted curve at half-maximal effect
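Seed cells (1,000/well) for 4 h; treat with compound and infect with HCVcc-Cre, moi about 0.5. Incubate 44 h, then detect luciferase activity.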
FMDV antiviral = foot and mouth disease virus antiviral activity | FMDV antiviral cell-based qHTS | Potency, µM (doses to about 57.9 µM), for inactives: at the top dose activity change, negative = inhibition, hits mostly inhibitors | 410,000 compounds, 1.2% hits; calls by dose curve; tested in HEK293T cells; also: read-out not given here; potency is read from the fitted curve at half-maximal effect; nearly all actives have a fitted effect of over 45% in size
HCMV antiviral = inhibitors of human cytomegalovirus | HFF cells, HCMV-luciferase reporter, 72 h; hits give low values | activity change, negative = inhibition, % at 57.5 µM | 410,000 compounds, 4.5% hits; in the data active = activity change below about -60%; inconclusive = no clear call, values can overlap the other calls; inactive = above about -39%
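Human foreskin fibroblasts infected with luciferase-reporter HCMV at MOI 1 PFU/cell, compounds at two doses. Luciferase measured 72 h post infection; normalized to buffer-only basal and Salinomycin (10uM) controls.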
* hit, by the source's call; i = inactive; ? = inconclusive; nt = no result given; ! = not active in a repeat; [ ] = another dose, or the depositor's remark. The list is not random: actives were taken first. Their share in the collection is about 7.5%. Unless noted, calls follow the shape of the dose curve; as a rule, active = well fitted curve in the direction sought with a large enough effect; inconclusive = small, poorly fitted or top-dose-only effect, or another doubt; inactive = no such curve, though single readings can be large; an effect the other way counts as inactive or inconclusive. % is scaled to controls: 0 for no effect and ±100 for the full control effect.

SMILES | VACV Venus inh | Vaccinia mCherry | Giardia FBPA inh | HCV inhibitor | FMDV antiviral | HCMV antiviral
CN(Cc1cc([N+](=O)[O-])c2cccnc2c1O)C1CCCCC1 | nt | nt | 2% | 7% | nt | nt
CCCCCc1c(-c2ccc(OC)cc2)ncn1CCc1ccccc1OC | ? | ? | nt | nt | 22µM* | -94*
CN1C(=O)C(n2ccc3ccccc32)c2cc(OC(F)(F)F)ccc21 (stereo not given) | nt | nt | nt | nt | nt | -9
CC1CCCc2sc3ncn(N)c(=N)c3c21 (stereo not given) | 5% | 3% | 8% | ? | -4% | -63*
COc1cc(/C=C/c2cccc[n+]2C)ccc1OCC(=O)Nc1cccc(Cl)c1 | -2% | -12% | nt | -5% | 10% | -70*
O=C1C=C(c2ccccc2)C[C@H](c2cccs2)[C@H]1n1nnc([N+](=O)[O-])n1 | ? | 14µM* | ? | ? | -16% | ?
COc1ccccc1CNC(=O)CSc1ccc(C(=O)Nc2ccccc2OC)cc1[N+](=O)[O-] | -12% | -13% | 5% | 1% | -14% | 46
C=CCn1cnc2c(c1=O)c1nc3ccccc3nc1n2/N=C/c1cc(OC)c(OC)c(OC)c1 | -30% | -13%[1.46 µM] | 0% | ? | -17% | -14
Cc1cc(Br)ccc1NC(=S)Nc1cccc([N+](=O)[O-])c1 | -20% | ? | 3% | ? | -23% | -64*
CCOC(=O)Cc1csc(NC(=O)c2c(C)noc2C)n1 | nt | nt | nt | -8% | -28% | -99*
CCOC(=O)c1ccc(NC(=O)CCc2c(C)nc3c(c(C)nn3C)c2C)cc1 | -9% | -1% | nt | nt | ? | -4
Cc1ccc(NC2=Nc3ccccc3N3C2=Nc2c(c(C)nn2-c2ccccc2)C3c2ccc(O)c(O)c2)cc1 (stereo not given) | ? | nt | -10% | -72% | 0% | -64*
COc1ccc(C2CC(c3ccccc3)=NN2C(=O)COC(=O)c2nc3nc(C)cc(C)n3n2)cc1 (stereo not given) | 1% | 3% | -1% | 10µM* | 4% | 13
CCCOC(=O)/C(=C\c1ccc([N+](=O)[O-])o1)NC(=O)c1ccccc1 | ? | ? | 0% | 14µM* | -1% | -12
CCOc1ccc(NS(=O)(=O)c2cnc(Cl)c(Cl)c2)cc1 | 13µM* | ? | 0% | -6% | -20% | -33
COc1cc(NC(=O)CC2C(=O)N(c3ccc(Cl)cc3)C(=O)N2Cc2cccs2)cc(OC)c1 (stereo not given) | -11% | -14% | nt | nt | -18% | -29
Oc1ccc2c(c1)c1ccccc1c1ncccc21 | -24% | -11% | nt | 11µM* | -24% | 13
CCc1ccc(Nc2n[n+](-c3ccccc3)c(-c3ccc(SC)cc3)s2)cc1 | -30% | -13% | -25% | -26% | -4% | -65*
CCOC(=O)c1cccc(NC(=O)Cn2ncc3c(=O)oc4ccccc4c32)c1 | 3% | -8% | nt | nt | -21% | 7
COc1ccc(CCNC(=O)CN2C(=O)COc3ccc(S(=O)(=O)N4CCCC4)cc32)c(OC)c1 | -16% | -17% | -8% | ? | 3% | -63*!
Cn1cc(-c2cc3n(n2)CCC(=O)N3CCCC(=O)Nc2ccccc2F)c2ccccc21 | -8% | -17% | nt | nt | -22% | 8
COC(=O)CSC1=NS(=O)(=O)c2ccccc21 | -19% | i | 3% | -19% | ? | nt
CCOC(=O)c1c(NC(=O)c2ccc(S(=O)(=O)N(CC(C)C)CC(C)C)cc2)sc2c1CCN(CC)C2 | -12% | -1% | nt | nt | -17% | -30
C=C1C[C@H](OC(=O)C(C)(O)CCl)C2C(=C)C(=O)O[C@@H]2C2C1C[C@H](O)[C@]2(O)CCl (stereo not given in full) | nt | nt | 0% | nt | -2% | nt
CN(C(=O)COC(=O)/C=C/c1ccc2c(c1)OCO2)c1c(N)n(Cc2ccccc2)c(=O)[nH]c1=O | -7% | i | nt | -14% | 7% | -33
SMILES | VACV Venus inh | Vaccinia mCherry | Giardia FBPA inh | HCV inhibitor | FMDV antiviral | HCMV antiviral
NC(=O)N/N=C/c1ccc(-c2ccc([N+](=O)[O-])cc2)o1 | nt | nt | -3% | 10% | 38% | 3
COc1ccc(C(CCNCc2ccc(F)cc2)c2ccc(F)cc2)cc1 (stereo not given) | ? | ? | 8% | ? | 23% | ?
COc1ccc(/C=N/NS(=O)(=O)c2ccc(F)cc2)cc1COc1cc(F)ccc1[N+](=O)[O-] | -12% | -2% | -4% | ? | -15% | -66*
COc1ccccc1Oc1coc2c(CN(C)C)c(O)ccc2c1=O | 16% | nt | -6% | 11% | -2% | -27
O=[N+]([O-])c1ccc(NCCCO)c(S(=O)(=O)N2CCOCC2)c1 | -10% | i | 0% | 13% | 5% | 18
N#C/C(=C\c1ccccc1C(F)(F)F)C(=O)Nc1ccccc1 | 0% | -5% | 3% | 1% | 22% | -29
COc1ccc(CN2C(=O)CS/C2=N/N=C/c2ccccc2)cc1 | nt | nt | -1% | 13µM* | 14% | 53
CCC(CO)n1c(=S)[nH]c2cc(OC)c(OC)cc2c1=O (stereo not given) | nt | nt | ? | -1% | -7% | ?
CN(C)c1ccc(N=Cc2ccncc2)cc1 | 7% | 24% | nt | nt | nt | nt
O=C(COc1coc(CN2CCN(c3ccc(F)cc3)CC2)cc1=O)Nc1ccccc1 | -15% | -11% | nt | ? | -30% | -20
CCOC(=O)c1cc2c(OC)c(OC)ccc2c2[nH]cc(C#N)c(=O)c12 | -7% | i | nt | nt | -4% | -15
CCC(c1nnnn1-c1ccc(OC)cc1)N1CCC(n2c(=O)[nH]c3ccccc32)CC1 (stereo not given) | -1% | i | nt | nt | -20% | -6
Cc1c(C(=O)NCc2cccc([N+](=O)[O-])c2)sc(=O)n1Cc1ccc(F)cc1 | -8% | 19% | nt | nt | 0% | -39
Cc1ccc(CSc2nnc(SCC(=O)N/N=C/C=C/c3ccccc3[N+](=O)[O-])s2)cc1 | -6% | -14% | 7% | 13% | 0% | -78*
CCOC(=O)c1cc(S(=O)(=O)Nc2ccc(Br)c(C)c2)[nH]n1 | -3% | -9% | nt | nt | 62% | 1
Cc1cc(NC(=O)Nc2cccc(Cl)c2)n(-c2ccccc2)n1 | -8% | i | 0% | ? | -12% | 6
CC(=O)OC1CC[C@]2(C#N)[C@H]3CC[C@]4(C)[C@H](C5C=CC(=O)O5)CCC4(O)C3CCC2(O)C1 (stereo not given in full) | nt | nt | -5% | 2% | ? | -93*
COc1ccc(-c2noc(CSc3nnc(Cc4ccccc4)n3-c3ccc(Cl)cc3)n2)cc1 | nt | nt | 0% | 14µM* | -20% | -2
COc1cc(/C=N/Nc2nc(Nc3ccccc3)nc(-n3nc(C)cc3C)n2)cc(OC)c1OC | ? | ? | 8% | 2.8µM* | -12% | -12
Cc1cc(N2CCOCC2)nc2ccc(NC(=O)CCC(=O)N3CCN(c4ccccc4F)CC3)cc12 | -20% | -14% | 13% | 22µM* | -7% | 11
CN1C(=O)c2ccccc2Sc2ccc(NC(=O)N3CCOCC3)cc21 | -10% | -3% | 11% | -5% | -8% | 33
COc1ccc(C)cc1NC(=O)CN(Cc1nnc(-c2ccc(Cl)cc2)o1)C1CCCC1 | -27% | -29% | -4% | 7.9µM* | -2% | -8
